This is part of a sample that, as a whole, favours compounds with a hit. Of some 83,000 tested, about 20% had one in any assay.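 Each cell line was grown in a 96-well plate and treated with one concentration of compound for 48 hours. Values below 10 were considered active.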 A number with no mark means an inactive call. The source made the active and inactive calls.

The subject of this assay is HCT-15 colon. The assay can be described thus: NCI-60 one-dose screen, 48 h (100 = growth as untreated, 0 = no growth, -100 = all killed). Conditions: 10 µM unless noted. As to the method:
Growth inhibition of the HCT-15 human tumor cell line is measured as a screen for anti-cancer activity. Cells are grown in 96 well plates and exposed to the test compound for 48 hours. Compounds are tested at a single concentration, which is 10^-5 M for most compounds. The reported endpoint is percent growth (GI% or GIPRCNT), where numbers from 0 - 100% represent growth inhibition, and numbers from -100% - 0 represent cell death. For example, a value of 40 represents 60% growth inhibition. A value of 0 means no net growth occurred over the course of the experiment. A value of -40 indicates 40% of cells at the beginning of the experiment died by the end of the experiment. A value of -100 means all cells are dead at the end of the experiment.
NCI-60 Human Tumor Cell Lines Screen was performed using the standard one-dose NCI protocol, which is described in more detail at https://dtp.cancer.gov/discovery_development/nci-60/default.htm.
Compounds with GIPRCNT values below 10 were considered active. Activity score was based on GIPRCNT using the following formula: […]
Score is 0 for GIPRCNT values of 100 or above, 50 for GIPRCNT values of 0, and 100 for GIPRCNT values of -100.
`CN1CCN(C(=O)[C@@]2(C)CC[C@]3(C)CC[C@]4(C)C(=CC[C@@H]5[C@@]6(C)C/C(=C/c7ccncc7)C(=O)C(C)(C)[C@@H]6CC[C@]54C)[C@@H]3C2)CC1`: the growth is 30.2%.

`CCCNCC(=O)Nc1ccc(C(=O)OC(C)(C)CC)cc1`: the growth is 106%.

Consider `Cl.Fc1c[c-]c(-c2ccccn2)c(F)c1.[Pt].c1ccc([PH+](c2ccccc2)c2ccccc2[PH+](c2ccccc2)c2ccccc2)cc1`, for which the growth is -83.8% (active).

`COc1cc2c(cc1OC)-c1ccc3cc4c(cc3c1N(CCCN1CCCCC1)C2)OCO4`: the growth is 47.5%.

For `C[N+](C)(C)CCOC(OCC[N+](C)(C)C)(c1ccccc1)c1ccccc1`, the growth is 104%.

As to `C/C(=N\NC(=O)Cn1c(-c2ccc(S(C)(=O)=O)cc2)nc2cc(Cl)ccc21)c1ccc(Cl)cc1`, the growth was 77%.

For `CCCCCCCCN(CCCCCCCC)C(=N)c1ccnc2ccccc12`, the growth was -88.2% (active).

Consider `O=S(=O)(NCCNc1cc(-c2c(-c3cccc(O)c3)nc3sccn23)ccn1)c1ccc(Cl)cc1`, for which the growth is 53.2%.

In the case of `Oc1ccccc1-c1nc2ccccn2c1NCCN1CCOCC1`, the growth was 99.4%.

Consider `O=C(CC12CC3CC(CC(C3)C1)C2)NCCOCCOCCNC(=O)c1cc2c(o1)C(=O)c1ccccc1C2=O`, for which the growth is -80.2% (active).

Turning to `C/C(=N\NC(N)=S)c1nc2ccc(Cl)cc2[nH]1`, the growth was 35.7%.

In the case of `CN1C(=O)CCC(N2C(=O)c3cccc(NCCOCCOCCNC(=O)c4cc5c(o4)C(=O)c4ccccc4C5=O)c3C2=O)C1=O` (stereo not given), the growth is -79% (active).

In the case of `O=C1Nc2ccccc2/C1=N/N=C/c1ccsc1`, the growth is 98%.

With `CS(=O)(=O)c1ccc(-c2nc3cc(Cl)ccc3n2CC(=O)N/N=C/c2ccc(Cl)cc2)cc1`, the growth was 72.6%.

For `N=C(N)c1ccc(-c2ccc(-c3ccc(Cl)c(Cl)c3)o2)cc1`, the growth is -55.7% (active).

Take `CC(/C=N/NC(=O)c1cc(-c2ccco2)[nH]n1)=C\c1ccccc1`: the growth was 93.2%.

On to `CC(C)n1nc(C#Cc2cccc3cc(-c4cccc(C(F)(F)F)c4)ncc23)c2c(N)ncnc21`, for which the growth was 64.3%.

For the molecule `CCCCN(Cc1ccc(C(=O)NO)cc1)C(=O)Nc1ccc(OCCCCCCCCCn2cc(CCCCC(=O)N[C@H](C(=O)N3C[C@H](O)C[C@H]3C(=O)NCc3ccc(-c4scnc4C)cc3)C(C)(C)C)nn2)cc1`, the growth was 88.7%.

Turning to `CN(CCCCCCCCNc1ccnc2ccccc12)Cc1ccc(-c2ccc(-c3ccc(C#N)cc3)s2)cc1`, the growth was -82.1% (active).

For the molecule `O=C(O)c1ccc(CO)o1`, the growth was 103%.

Regarding `C=C(C)[C@@H]1CC[C@@]2(C(=O)O)CC[C@]3(C)C(CCC4[C@@]5(C)CCC(OS(=O)(=O)c6ccccc6)C(C)(C)C5CC[C@]43C)C12` (stereo not given in full), the growth is 39.7%.

With `COc1cc2c(O)n(CCCn3ccnc3)c3c4cnc5cccc(c(=O)c3c2cc1OC)c54`, the growth was 95.2%.

As for `COc1ccccc1C(=O)NC(=S)Nc1ccc(-c2nc3ccccc3[nH]2)cc1`, the growth is 59.5%.

Take `NC(=O)c1c(NC(=O)c2ccc(C(F)(F)F)cc2Cl)sc2c1CCC(=O)C2`: the growth is -35% (active).

Take `O=C(CCl)N1c2cccc3cccc(c23)N(C(=O)CCl)C1c1cn(-c2ccccc2)nc1-c1cccc([N+](=O)[O-])c1`: the growth is 85.6%.

For the molecule `COc1cc(-c2ncn(/C=C\c3nnco3)n2)cc(C(F)(F)F)c1`, the growth was 17.6%.

With `CCCCOc1ccc(NC(=O)n2nc(N=NN(C)C)c3ccc(Cl)cc32)cc1`, the growth is 105%.

Regarding `CCCCNC(=O)NS(=O)(=O)c1ccc(N2N=C(c3ccc(C)cc3C)CC2c2ccc(N(C)C)cc2)cc1` (stereo not given), the growth was 35.3%.

Turning to `O=C1Nc2ccccc2SC1C1SC(=S)N(Cc2ccccc2)C1=O` (stereo not given), the growth is 103%.

For the molecule `Cc1cc(=O)[nH]c(N/N=C/c2cc(Br)ccc2O)n1`, the growth was 30.5%.

Turning to `CC(=O)Nc1nccs1`, the growth is 98%.

As to `CN1CCN(C(=O)[C@]23CCC(C)(C)C[C@@H]2C2=CC[C@@H]4[C@@]5(C)Cc6c([nH]c7ccccc67)C(C)(C)[C@@H]5CC[C@@]4(C)[C@]2(C)CC3)CC1`, the growth is 81.5%.

In the case of `COc1ccc(C(=O)/C=C/c2cc3c(c(OC)c2)OCC(=O)N3)cc1`, the growth was 33.4%.

On to `O=C1C2=C(CCN(Cc3ccccc3)C2)N2CCN=C2N1Cc1ccc(C(F)(F)F)cc1`, for which the growth is 13%.

With `CN(C)S(=O)(=O)n1cnc([C@@H]2[C@@H]3C(=O)OC[C@@H]3C[C@]23N=CN(Cc2ccccc2)C3=O)c1`, the growth was 98.4%.

For `O=C(CCc1nc(-c2cccc(Cl)c2)no1)Nc1ccccn1`, the growth is 95.2%.

For `NC(=O)c1c(NC(=O)c2ccccn2)sc2c1CCC(=O)C2`, the growth was 13.4%.

Consider `O=C1N/C(=N/O)S/C1=C/c1cn(-c2ccccc2)nc1-c1ccccc1`, for which the growth was 86.5%.

Turning to `C=C1C(=O)O[C@H]2[C@H]1CC/C(C(=O)NCCCCCCCCNC(=O)/C1=C/CC[C@@]3(C)O[C@H]3[C@H]3OC(=O)C(=C)[C@@H]3CC1)=C\CC[C@@]1(C)O[C@@H]21`, the growth is 107%.

`Cc1cc(-c2noc(C(F)(F)F)n2)ccc1N1CCN(c2cc(C(=O)N(C)C)no2)CC1`: the growth was 70.3%.

The values above are taken from PubChem BioAssay (NCI).
